The source of these data is PubChem BioAssay (Tox21).

SMILES strings stand for the structures. Records with an inconclusive call do not appear. Where a call stands in place of a potency, no number is given. Active and inactive are the calls of the source. The call rests on the fitted dose curve; in most records, active means well fitted cell-killing curve with a large enough effect in the repeat runs; inconclusive means weak or mixed curves, or effect the other way; inactive means flat fitted curve, though single readings scatter.

The nature of the test: qHTS assay to identify small molecule antagonists of the constitutive androstane receptor (CAR) signaling pathway - cell viability counter screen (AID 1224837). Further: nearly all actives have a fitted effect of over 45% in size. Conditions: HepG2-CYP2B6-hCAR viability, CellTiter-Fluor, 23 h, co-treated with 50 nM CITCO; series mostly up to 92.4 µM. The source says:
National Center for Advancing Translational Sciences [NCATS]
NIH Chemical Genomics Center [NCGC]
U.S. Environmental Protection Agency [EPA]
National Institutes of Environmental Health Sciences [NIEHS]
National Toxicology Program [NTP]
U.S. Food and Drug Administration [FDA]
The constitutive androstane receptor (CAR) is a nuclear receptor which regulates multiple drug metabolizing enzymes (DMEs) and transporters. Activating CAR will generally increase the transcription and subsequent translation of CYP2B6 and CYP3A4. These two DMEs represent about 50% of the drug metabolizing potential in the body. When CAR is deactivated, the metabolizing potential in the body will decrease, subsequently increasing the toxicity in the body or lowering the therapeutic potential of a pro-drug. Recently, there have also been studies performed indicating CARs role in energy metabolism and cancer therapy. Therefore, inhibiting CARs activity could have a potential effect on diabetes and cancer. Identifying environmental toxins and compounds which modulate CAR, through the use of the Tox21 10K compound collection, will be an important step in determining the toxicity and potential therapeutic effects these factors will have on the human body. To differentiate true CAR antagonists from cytotoxic substances, the assay is multiplexed with a cell viability assay.
Tox21 Assay Protocol Summary:
A double-stable (hCAR and CYP2B6-2.2kb) transfected cell line, derived from human hepatoma (HepG2) cells, was utilized for the duration of the quantitative high-throughput screens. The HepG2-CYP2B6-hCAR cells were dispensed at 2500 cells/4 uL/well in 1536-well white solid bottom plates using a Multidrop Combi. After the assay plates were incubated at 37 C/5% CO2 for 4 hrs, 23 nL of compounds at 15 concentrations (from 5-48 columns) or positive control (from 1 to 4 columns) were transferred to the assay plates using a Pintool station. One uL of CITCO (final concentration = 50 nM) was added, using a Flying Reagent Dispenser, inside each well. After a 23 hr incubation period at 37 C/5% CO2, 1 uL of CellTiter-Fluor reagent was added into each well of the assay plates using a Flying Reagent Dispenser. The fluorescence intensity in the plates was then measured using a ViewLux plate reader.
On the technique in general: Quantitative high-throughput screening tests each substance at several concentrations.
For `CC(C)(C)N`, the Potency entry was “inactive”.

Consider `CC[C@H](NC(C)C)[C@H](O)c1ccc(O)c2[nH]c(=O)ccc12`, for which the Potency result is “inactive”. The same measure, in the same setting: under `CC(CN=Cc1ccccc1O)N=Cc1ccccc1O` (stereo not given) stands “inactive”.

Consider `C=CC(=O)NC(C)(C)C`, for which the Potency result was “inactive”. The same measure, in the same setting: then `Nc1ncnc2c1ncn2[C@@H]1O[C@H](CO)[C@@H](O)[C@H]1O`, with “inactive”; and `Nc1cccc2c(=O)[nH][nH]c(=O)c12`, with “inactive”; and `FC1(F)C(F)(F)C(F)(F)C2(F)C(F)(C1(F)F)C(F)(F)C(F)(F)C1(F)C(F)(F)C(F)(F)C(F)(F)C(F)(F)C12F` (stereo not given), with “inactive”.

As to `CC(CC(C#N)(c1ccccc1)C(C)C)N(C)C` (stereo not given), the Potency result is “inactive”.

For `Nc1ccc(F)cc1F`, the Potency result was “inactive”. Turning to `Cc1ccc2c(Cl)cc(Cl)c(O)c2n1`, the Potency entry was “inactive”.

Regarding `C=C[Si]1(C)O[Si](C)(C=C)O[Si](C)(C=C)O[Si](C)(C=C)O1` (stereo not given), the Potency entry was “inactive”. On to `CC(C)=CCCC(C)C=O` (stereo not given), for which the Potency entry was “inactive”. Consider `CC(C)Cc1nccs1`, for which the Potency entry was “inactive”. `CCOC(=O)CC(O)(CC(=O)OCC)C(=O)OCC`: the Potency entry was “inactive”. With `CCCCCCCCC(=O)OCC(C)OC(=O)CCCCCCCC` (stereo not given), the Potency result was “inactive”. The same measure, in the same setting: under `COc1ccc(/C=C/S(=O)(=O)NC(=O)c2ccc(C)cc2Cl)cc1` stands “inactive”; under `CC(C)Oc1ccccc1O`, “inactive”; under `O=C1C=CCCC1`, “inactive”. Same read-out and setting: under `Cc1nc(C)c(C)nc1C` stands “inactive”; under `CCN(CCCCOC(=O)c1ccc(OC)c(OC)c1)C(C)Cc1ccc(OC)cc1` (stereo not given), “inactive”. On to `Cc1cc(N)n(-c2ccccc2)n1`, for which the Potency entry was “inactive”. For `CC1=CC(=C(c2ccc(N)cc2)c2ccc(N)cc2)C=CC1=N`, the activity change, negative = cytotoxicity was -13.7% [at 8.39 µM] (inactive).

Take `CCCC1CCCC(=O)O1` (stereo not given): the Potency entry is “inactive”. Same read-out and setting: then `CCCCCCCCCCCCSC#N`, with “inactive”. Still for that read-out and setting: then `O=C(O)c1cccc(C(=O)O)c1C(=O)O`, with “inactive”. `O=c1[nH][nH]c2ccccc12`: the Potency result was “inactive”. Still for that read-out and setting: under `COc1ccc(/C(C)=C/C(=O)O)c(OC)c1` stands “inactive”; under `O=C1c2ccccc2C(=O)c2c1ccc(O)c2O`, “inactive”. As for `COC=O`, the activity change, negative = cytotoxicity is -19.2% [at 8.39 µM] (inactive).

For `Cc1ccc(Cl)c(OCC(O)CNC(C)(C)C)c1` (stereo not given), the Potency result was “inactive”. The same measure, in the same setting: under `CC1(C)C(=O)NC(=O)N1CO` stands “inactive”. On the same count and under the same terms, under `CO[C@@H]1[C@@H](O[C@@H]2O[C@H](C)[C@@H](O[C@H]3C[C@@](C)(O)[C@@H](O)[C@H](C)O3)[C@H](N(C)C)[C@H]2O)[C@@H](CC=O)C[C@@H](C)[C@@H](O[C@@H]2CC[C@H](N(C)C)[C@@H](C)O2)/C=C/C=C/C[C@@H](C)OC(=O)C[C@H]1OC(C)=O` stands “inactive”; under `CC(C)=CCC/C(C)=C/C=N/O`, “inactive”; under `Oc1ccc(CCNCCCCCCNCCc2ccccc2)cc1O`, “inactive”. Same read-out and setting: under `COc1cc(C)c(Cc2cnc(N)nc2N)cc1OC` stands “inactive”; under `C=CC(=O)OCCCCCCCCCC`, “inactive”. In the case of `C/C(=C(\CCO)SS/C(CCO)=C(\C)N(C=O)Cc1cnc(C)nc1N)N(C=O)Cc1cnc(C)nc1N`, the Potency result is “inactive”. Still for that read-out and setting: under `Nc1ccc(-c2ccc(F)cc2)cc1` stands “inactive”.

Turning to `O=C(OCCN1CCOCC1)c1cccnc1Nc1cccc(C(F)(F)F)c1`, the Potency entry was “inactive”.

In the case of `O=C1c2ccccc2C(=O)C1c1ccc2ccccc2n1`, the Potency result is “inactive”.
